Source: PubChem BioAssay
Shown is part of a subset that was picked to be rich in hits.
miR-122 inh: miR-122 sensor activation. Huh7 psiCHECK-miR122 Renilla luciferase sensor, 48 h. activation, % at 12.5 µM. 340,000 compounds, 0.14% hits;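 active = mean activation of 30% or more, with every replicate also reaching 30%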;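 note: higher luciferase signal means stronger suppression of miR-122 activity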
Of the large screens only hits and unclear results are named; the others gave an inactive call.

COc1ccc(C#Cc2ccc3c(c2)O[C@H](CN(C)C)[C@H](C)CN([C@H](C)CO)S3(=O)=O)cc1	none
CCCNC(=O)N(C)C[C@@H]1Oc2cc(C#CC(C)C)ccc2S(=O)(=O)N([C@H](C)CO)C[C@@H]1C	none
CC(=O)N(C)C[C@H]1Oc2cc(C#C[C@H](C)O)ccc2S(=O)(=O)N([C@H](C)CO)C[C@H]1C	none
C[C@H]1CN([C@@H](C)CO)C(=O)c2cc(-c3ccc(F)cc3)cnc2O[C@H]1CN(C)CC1CCOCC1	none
C[C@H]1CN([C@@H](C)CO)C(=O)c2cc(-c3ccc(F)cc3)cnc2O[C@H]1CN(C)Cc1ccccn1	none
COc1ccccc1-c1ccc2c(c1)O[C@H](CN(C)S(=O)(=O)c1ccc(C)cc1)[C@H](C)CN([C@@H](C)CO)S2(=O)=O	none
CO[C@H]1CN(C)C(=O)c2ccc(NC(=O)Nc3cccc(F)c3)cc2OC[C@H](C)N(C)C[C@H]1C	none
CO[C@@H]1CN(C)C(=O)c2cc(NC(C)=O)ccc2OC[C@H](C)N(C(=O)CN(C)C)C[C@@H]1C	none
COCC(=O)N(C)C[C@H]1Oc2ncc(C#Cc3ccncc3)cc2C(=O)N([C@@H](C)CO)C[C@H]1C	none
C[C@H](CO)N1C[C@H](C)[C@H](CN(C)C(=O)Cc2cccnc2)Oc2ncc(-c3ccncc3)cc2C1=O	none
COc1ccccc1NS(=O)(=O)c1cc(NC(=S)NCC2CCCO2)ccc1C (centres undefined)	none
COc1cccc(-c2ccc3c(c2)[C@H]2[C@H](CCN2S(=O)(=O)c2ccccc2C)[C@@H](CO)N3)c1	none
C[C@@H]1CN([C@@H](C)CO)C(=O)c2cc(-c3cccnc3)cnc2O[C@H]1CN(C)C(=O)Nc1ccc(F)cc1	none
CCCC(=O)Nc1ccc2c(c1)OC[C@H](C)N(C)C[C@H](C)[C@H](OC)CN(C)C2=O	none
C[C@@H](O)C#Cc1ccc2c(c1)O[C@H](CN(C)C(=O)c1ccncc1)[C@@H](C)CN([C@@H](C)CO)S2(=O)=O	none
C[C@@H]1CN([C@@H](C)CO)C(=O)c2cc(C#Cc3ccccn3)cnc2O[C@H]1CN(C)Cc1cncnc1	none
C[C@H](CO)N1C[C@H](C)[C@@H](CN(C)Cc2cncnc2)Oc2ncc(-c3cccc(F)c3)cc2C1=O	none
C[C@H]1CN([C@@H](C)CO)C(=O)c2cc(NC(=O)NC3CCCCC3)ccc2O[C@@H]1CN(C)C(=O)Nc1ccccc1	none
COc1ccc(C(=O)Nc2ccc3c(c2)OC[C@@H](C)N(C)C[C@H](C)[C@H](OC)CN(C)C3=O)cc1	none
COCC#Cc1cnc2c(c1)C(=O)N([C@@H](C)CO)C[C@H](C)[C@@H](CN(C)C(=O)Nc1ccc(OC)cc1)O2	none
C[C@@H]1CN([C@H](C)CO)S(=O)(=O)c2ccc(C#Cc3ccccc3)cc2O[C@@H]1CN(C)S(=O)(=O)c1ccccc1F	none
CCCC(=O)Nc1ccc2c(c1)C(=O)N(C)[C@@H]1CC[C@H](CC(=O)NCCN3CCCCC3)O[C@H]1CO2	miR-122 inh 50
COCC(=O)N(C)C[C@@H]1Oc2cc(-c3ccccc3)ccc2S(=O)(=O)N([C@@H](C)CO)C[C@@H]1C	none
C[C@@H]1CN([C@H](C)CO)S(=O)(=O)c2ccc(C#Cc3cccnc3)cc2O[C@@H]1CN(C)C(=O)C1CC1	none
CC(C)C#Cc1cnc2c(c1)C(=O)N([C@H](C)CO)C[C@@H](C)[C@H](CN(C)C(=O)CC1CC1)O2	none
CC(C)(CNC(=S)NCCc1ccccc1)CNC(=S)NCCc1ccccc1	none
CCCC#Cc1cnc2c(c1)C(=O)N([C@@H](C)CO)C[C@H](C)[C@@H](CN(C)C(=O)Cc1ccccc1)O2	none
COc1cccc(S(=O)(=O)N(C)C[C@@H]2Oc3ncc(C#Cc4ccccc4)cc3C(=O)N([C@H](C)CO)C[C@@H]2C)c1	none
CCNC(=O)Nc1ccc2c(c1)C(=O)N(C)[C@H]1CC[C@H](CC(=O)Nc3cccc(F)c3)O[C@@H]1CO2	miR-122 inh 67
CCC(=O)N(C)C[C@@H]1Oc2ncc(C#Cc3ccc(OC)cc3)cc2C(=O)N([C@H](C)CO)C[C@H]1C	none
C[C@H](O)C#Cc1ccc2c(c1)O[C@@H](CN(C)C(=O)c1ccncc1)[C@@H](C)CN([C@@H](C)CO)S2(=O)=O	none
Cc1ccc(-c2cnc3c(c2)C(=O)N([C@@H](C)CO)C[C@H](C)[C@@H](CN(C)C(=O)Cc2cccnc2)O3)cc1	none
COCCNC(=O)C[C@H]1CC[C@@H]2[C@H](COc3ccc(NC(=O)c4cnccn4)cc3C(=O)N2C)O1	miR-122 inh 45
CC(C)CC#Cc1cnc2c(c1)C(=O)N([C@H](C)CO)C[C@@H](C)[C@H](CN(C)C(=O)Cc1ccccc1)O2	none
C[C@@H]1CN([C@H](C)CO)S(=O)(=O)c2ccc(C#Cc3ccccc3F)cc2O[C@@H]1CN(C)C(=O)Cc1ccncc1	miR-122 inh 52
O=S(=O)(C/C(=C/CO)S(=O)(=O)c1ccccc1)c1ccccc1	miR-122 inh 72
CCCNC(=O)C[C@H]1CC[C@H]2[C@H](COc3ccc(NC(=O)c4ccc5c(c4)OCO5)cc3C(=O)N2C)O1	none
CCC(=O)Nc1ccc2c(c1)OC[C@@H](C)NC[C@@H](C)[C@H](OC)CN(C)C2=O	none
C[C@@H]1CN([C@@H](C)CO)C(=O)c2cc(C#Cc3ccccc3)cnc2O[C@@H]1CN(C)C(=O)c1ccccn1	none
C[C@@H]1CN([C@@H](C)CO)S(=O)(=O)c2ccc(C#Cc3ccccc3)cc2O[C@@H]1CN(C)C(=O)Nc1ccc2c(c1)OCO2	none
C[C@H](CO)N1C[C@H](C)[C@H](CN(C)Cc2ccccc2)Oc2ncc(-c3cccc(C#N)c3)cc2C1=O	none
CCCNC(=O)Nc1ccc2c(c1)OC[C@@H](C)N(C)C[C@H](C)[C@H](OC)CN(C)C2=O	none
C[C@H](CO)N1C[C@H](C)[C@@H](CN(C)C(=O)c2cccc(F)c2)Oc2ncc(-c3cccc(F)c3)cc2C1=O	none
COc1ccc(NC(=O)N(C)C[C@@H]2Oc3ncc(C4=CCCC4)cc3C(=O)N([C@H](C)CO)C[C@@H]2C)cc1	none
C[C@H](CO)N1C[C@H](C)[C@@H](CN(C)Cc2ccc(Oc3ccccc3)cc2)Oc2c(NC(=O)C3CCOCC3)cccc2C1=O	none
C[C@H]1CN([C@@H](C)CO)C(=O)c2cc(-c3ccccc3F)cnc2O[C@@H]1CN(C)Cc1ccccc1F	none
CNC[C@@H]1Oc2ncc(C#Cc3ccncc3)cc2C(=O)N([C@H](C)CO)C[C@@H]1C	none
C[C@@H]1CN([C@H](C)CO)C(=O)c2cc(C#Cc3ccc(F)cc3)cnc2O[C@@H]1CN(C)C(=O)c1ccccc1F	none
C[C@@H]1CN([C@@H](C)CO)S(=O)(=O)c2ccc(C#C[C@@H](C)O)cc2O[C@H]1CN(C)CC1CCOCC1	none
C[C@H](CO)N1C[C@H](C)[C@H](CN(C)Cc2ccccn2)Oc2cc(-c3cccnc3)ccc2S1(=O)=O	none
CC(=O)N(C)C[C@H]1Oc2cc(C#CC3(O)CCCC3)ccc2S(=O)(=O)N([C@@H](C)CO)C[C@H]1C	none
CC(=O)N(C)C[C@H]1Oc2cc(C#Cc3ccc(F)cc3)ccc2S(=O)(=O)N([C@H](C)CO)C[C@H]1C	miR-122 inh 37
C[C@@H]1CN([C@H](C)CO)C(=O)c2cccc(NC(=O)Nc3ccccc3)c2O[C@H]1CN(C)Cc1ccc(C(F)(F)F)cc1	none
CCC(=O)Nc1ccc2c(c1)OC[C@H](C)N(C(=O)c1ccncc1)C[C@@H](C)[C@@H](OC)CN(C)C2=O	none
